Assay outcomes from PubChem BioAssay.
ssDAF-12 act = activators of S. stercoralis DAF-12 nuclear receptor | HEK293 ssDAF-12/GRIP1 lit1-tk-luc reporter, luminescence; % of 3 µM dafachronic acid response | activation, % at 6.8 µM | 370,000 tested, 1% active | AID 652126;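 active = activation above the mean over all tested compounds plus 3 SD, cut at about 0.9% in these data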;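 note: 0% = DMSO-only wells and 100% = 3 µM delta7-dafachronic acid wells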
hgDAF12 agonist = activates the H. glycines DAF-12 receptor ligand-binding domain. HEK293 GAL4-hgDAF12 UAS-luciferase reporter, agonist luminescence; normalized to butyrate control. activation, % at 6.8 µM. 370,000 tested, 1.8% active. AID 687014;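 active = activation above a cutoff set at the mean of all screened compounds plus 3 SD, cut at about 10% in these data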;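 note: 0% = DMSO wells and 100% = sodium butyrate wells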
hcDAF-12 act = H. contortus DAF-12 activation, primary screen; activation, % at 6.8 µM; HEK293 hcDAF-12 lit1-tk-luc reporter, luminescence; 0% DMSO, 100% Δ7-dafachronic acid; 370,000 tested, 1.4% active;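 active = activation above the mean of all tested compounds plus 3 SD, cut at about 5.5% in these data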;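 note: 100% = response to 3 µM Δ7-dafachronic acid high control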
Wee1 degr inh = blocks degradation of human Wee1 kinase; P30291; HeLa Luc-Wee1K328M stability, luciferase luminescence; 100% = proteasome inhibitor MG132 effect; reporter increase, % at 5 µM; 220,000 tested, 1.2% active; AID 1321;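 active = activation above the mean of all tested compounds plus 3 SD, set per screening run, cut at about 8.8% in these data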;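 note: cells exposed to compound for 20 h before luminescence read; 0% = DMSO alone and 100% = MG132 at 30 µM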
DAX1 inh-1 = inhibitors of DAX1 repression of SF-1 activated StAR promoter. HEK293T StAR-luciferase reporter, SF-1/DAX-1 repression relief. inhibition, % at 6.8 µM. 370,000 tested, 1.1% active. AID 652010;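 active = inhibition above the mean over all tested compounds plus 3 SD, cut at about 3.6% in these data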;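 note: 0% = DAX-1 cells with DMSO and 100% = cells lacking DAX-1 with DMSO; higher inhibition means more luminescence from relief of DAX-1 repression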
DAX1 inh-2 = inhibitors of human orphan nuclear receptor DAX1 (NR0B1) | HEK293 Gal4-DAX1 luciferase reporter, luminescence | 340,000 tested, 0.99% active | inhibition, % at 6.75 µM;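 active = inhibition above the mean over all tested compounds plus 3 SD, cut at about 4.2% in these data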;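 note: 0% = DAX1-transfected cells with DMSO and 100% = empty-vector control cells with DMSO; inhibition shows as a rise in luminescence from relieved DAX1 repression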
Target sequence (P51843 207-470 limits assumed): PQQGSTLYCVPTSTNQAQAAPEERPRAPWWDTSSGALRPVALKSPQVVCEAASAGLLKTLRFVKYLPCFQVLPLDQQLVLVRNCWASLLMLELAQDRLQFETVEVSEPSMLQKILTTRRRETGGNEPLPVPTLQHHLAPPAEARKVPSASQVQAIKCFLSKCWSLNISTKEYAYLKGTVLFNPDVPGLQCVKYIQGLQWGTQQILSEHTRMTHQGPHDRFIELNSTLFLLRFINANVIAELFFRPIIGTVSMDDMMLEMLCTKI
* marks the source's active call; other numbers are inactive results; · = no result given. Compounds with a hit are over-represented: about 4.6% of the library has one in this group of screens.

SMILES	ssDAF-12 act	hgDAF12 agonist	hcDAF-12 act	Wee1 degr inh	DAX1 inh-1	DAX1 inh-2
O=C(O)c1cccc(NN=C2c3ccccc3-c3ccccc32)c1	-0.2	2.7	-1.4	-1.6	1.0	-0.1
CCc1ccc2[nH]c(O)c(N=Nc3nc(-c4ccccc4)cs3)c2c1	-1.2	0.3	-0.6	9.7*	-0.3	0.0
CC(=Nc1ccccc1O)c1sc2ccccc2c1O	0.0	12.7*	4.5	-1.9	-0.2	2.3
COc1ccc(NC(=O)C(c2ccc(OC)cc2)N(Cc2ccco2)C(=O)CC2NC(=O)NC2=O)cc1 (centres undefined)	-2.4	-0.4	-0.8	1.4	-1.2	-0.5
N=c1oc2ccccc2cc1C(=O)Nc1ccc(F)cc1	0.0	8.1	4.6	·	1.0	2.3
CCOC(=O)c1c(C)nc2sc3c(=O)[nH]cnc3c2c1-c1ccc(OC)cc1	-1.3	2.2	1.2	1.2	-0.3	-0.1
O=C(NCc1ccco1)/C(=C\C=C\c1ccccc1)NC(=O)c1ccco1	-0.7	-2.7	-0.8	-1.0	-0.3	7.4*
COc1ccccc1N1CCN(Cc2ccsc2)CC1	1.1*	-0.2	0.9	-3.8	0.8	0.8
COc1ccc(-c2nnc(-c3cc4ccccc4oc3=O)o2)cc1	-0.9	1.9	1.4	0.2	0.6	-0.1
Cc1cc(C(=O)N/N=C/c2c(C)nn(-c3ccccc3)c2Cl)n[nH]1	-1.3	2.8	0.8	-2.5	0.0	·
Cc1ccc(Cc2c(-c3ccc(C)cc3)nc3ccc(Br)cn23)cc1	-0.1	8.6	4.6	·	2.6	3.1
COc1cc(NC(=O)Nc2nc(C(N)C(C)C)cs2)cc(OC)c1OC (centres undefined)	-1.3	-0.8	1.9	·	2.6	·
COc1cc2c(cc1OC)CN(C(=O)CCOc1ccccc1C)CC2	-0.4	-0.4	-1.4	·	-0.4	-0.1
O=C(O)CCC(=O)Nc1cccc2cccnc12	-0.5	-1.4	-1.1	-1.8	0.2	5.2*
CC1CNC(=S)N(c2ccccc2)C1=O (centres undefined)	-1.3	2.2	0.8	·	-1.1	0.7
CCN(CC)C(=O)c1cc2sc3ccccc3c2s1	-0.7	12.2*	1.2	3.4	1.4	2.1
COC(=O)c1ccccc1N=Nc1c(N)n[nH]c1N	-0.4	1.4	2.6	-1.6	0.3	0.0
C=Cn1cc[n+](CC(=O)c2cccs2)c1	0.4	1.2	5.6*	·	-0.2	-0.6
Cc1ccc(Cn2nnc3c2-c2ccccc2S(=O)(=O)N(C(C)(C)C)C3)cc1	-1.6	0.4	-2.0	·	-1.0	·
CCOc1ccc(C(=O)Nc2nc3ccccc3[nH]2)cc1OCC	-2.1	-4.7	-2.9	9.3*	-2.8	-3.1
COCCCNC(=O)c1ccc(CN2CCc3ccccc3C2)cc1	-1.2	1.3	-1.7	-1.9	0.2	20.8*
Cc1cc(NC(=O)CSc2nnc(-c3ccc(O)cc3)o2)no1	-1.0	3.4	0.5	-1.5	0.9	0.9
Clc1cccc(Cl)c1/C=C/c1nc2ccccc2[nH]1	·	·	·	0.8	·	1.8
Cc1cccc(NC2(C(=O)O)CCCC2)c1	-0.4	1.7	1.9	·	-0.2	-1.2
CCOC(=O)CSc1n[nH]c(NC(=O)CC)n1	-1.4	-2.8	-1.4	10.2*	0.1	-0.1
O=C(COC(=O)c1n[nH]c2ccccc12)Nc1ccccc1	-0.5	9.8	2.1	4.8	2.5	10.1*
O=C(NCC(=O)N1CCOCC1)c1ccc(Br)o1	-0.8	1.7	-0.9	·	3.7*	3.1
Cc1ccc(NC(=S)NC(=O)c2ccc(-c3ccc(Cl)cc3)o2)c(O)c1	2.5*	2.2	3.1	-2.4	0.2	0.6
